About 2,200 (0.71%) of roughly 310,000 compounds showed an effect of 50% or more. The effect is printed as a negative number. For the sample, strong results were picked, then their nearest neighbours and some compounds at random.

For the test, the target named is human ether-à-go-go-related gene (hERG) potassium channel (human, UniProt Q12809). Briefly: primary screen, population patch clamp on CHO cells stably expressing hERG; higher = less effect of the substance.
Chain of human ether-à-go-go-related gene (hERG) potassium channel (Q12809 whole entry, looked up): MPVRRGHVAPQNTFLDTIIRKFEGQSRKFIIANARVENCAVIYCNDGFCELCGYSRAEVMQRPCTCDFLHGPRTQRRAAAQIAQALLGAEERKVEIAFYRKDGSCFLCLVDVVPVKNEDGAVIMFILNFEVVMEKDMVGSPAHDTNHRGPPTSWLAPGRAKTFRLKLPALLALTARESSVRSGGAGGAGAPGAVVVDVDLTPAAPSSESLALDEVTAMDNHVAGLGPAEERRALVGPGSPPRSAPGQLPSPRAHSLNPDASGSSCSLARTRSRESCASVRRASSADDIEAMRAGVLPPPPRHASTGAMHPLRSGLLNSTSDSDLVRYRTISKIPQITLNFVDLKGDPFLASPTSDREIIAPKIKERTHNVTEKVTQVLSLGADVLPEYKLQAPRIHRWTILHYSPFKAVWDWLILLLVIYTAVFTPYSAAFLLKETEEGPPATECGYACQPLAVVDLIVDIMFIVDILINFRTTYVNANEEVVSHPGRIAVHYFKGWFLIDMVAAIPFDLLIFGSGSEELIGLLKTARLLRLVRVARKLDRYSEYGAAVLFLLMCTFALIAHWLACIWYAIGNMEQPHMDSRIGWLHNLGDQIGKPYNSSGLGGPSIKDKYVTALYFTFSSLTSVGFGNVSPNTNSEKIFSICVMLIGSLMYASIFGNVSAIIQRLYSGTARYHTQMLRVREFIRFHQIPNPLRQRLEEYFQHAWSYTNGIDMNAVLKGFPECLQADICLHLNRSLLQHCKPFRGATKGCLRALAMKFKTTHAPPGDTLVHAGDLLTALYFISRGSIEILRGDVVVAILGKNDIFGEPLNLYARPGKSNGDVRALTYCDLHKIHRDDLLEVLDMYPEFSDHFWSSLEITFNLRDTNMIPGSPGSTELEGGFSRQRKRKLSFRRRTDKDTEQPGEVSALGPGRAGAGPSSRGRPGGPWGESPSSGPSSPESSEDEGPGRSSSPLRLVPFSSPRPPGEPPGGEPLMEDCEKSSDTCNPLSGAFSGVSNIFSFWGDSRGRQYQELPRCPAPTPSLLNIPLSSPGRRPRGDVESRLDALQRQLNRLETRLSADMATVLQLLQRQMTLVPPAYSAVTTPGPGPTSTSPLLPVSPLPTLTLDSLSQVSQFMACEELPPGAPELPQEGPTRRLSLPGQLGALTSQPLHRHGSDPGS
For `O=C(NNC(=O)c1ccccc1[N+](=O)[O-])c1csc(N2CCOCC2)n1`, the “hERG current change (%, negative = inhibition) at 1uM” value is given as 0.109%.

As for `Cc1nc(C(=O)Nc2cc(Cl)ccc2Cl)nn1-c1cc(OC(C)C)c(Cl)cc1Cl`, the “hERG current change (%, negative = inhibition) at 1uM” value was -0.146%.

`CCOc1ccc(NS(=O)(=O)c2ccc3c(c2)N(C(C)=O)CCO3)cc1`: the “hERG current change (%, negative = inhibition) at 1uM” value came out at 17%.

For `CCOC(=O)/C(C#N)=C1/C=CN(c2ccccc2)C=N1`, the “hERG current change (%, negative = inhibition) at 1uM” value amounted to 7.43%.

`CC12CCC(=O)N1C(C(=O)Nc1cc(C(F)(F)F)ccc1N1CCOCC1)CS2` (stereo not drawn): the “hERG current change (%, negative = inhibition) at 1uM” value is given as 10.5%.

`Cc1ccc(S(=O)(=O)N2CCN(c3ccc(C(F)(F)F)cc3[N+](=O)[O-])CC2)cc1`: the “hERG current change (%, negative = inhibition) at 1uM” value turned out to be 2.51%.

Consider `COc1ccc(C2CC(C(F)(F)F)n3nc(C(=O)N(C)Cc4cn(C)nc4C)c(Cl)c3N2)cc1` (stereo not drawn), for which the “hERG current change (%, negative = inhibition) at 1uM” value was -3.33%.

As to `Brc1cc2c(cc1Br)OCCOCCOCCO2`, the “hERG current change (%, negative = inhibition) at 1uM” value is reported as 5.78%.

In the case of `O=C(NCC1CCN(C(=O)c2ccc([N+](=O)[O-])cc2)CC1)c1ccc([N+](=O)[O-])cc1`, the “hERG current change (%, negative = inhibition) at 1uM” value was -74.6%.

In the case of `O=S(=O)(NCc1cccnc1)c1ccc(Br)c2ccccc12`, the “hERG current change (%, negative = inhibition) at 1uM” value is recorded as 7.97%.

`Cc1oc(-c2cccc(Cl)c2)nc1CN1CCC(C(=O)NC2CC2)CC1`: the “hERG current change (%, negative = inhibition) at 1uM” value is recorded as 14.6%.

For `O=[N+]([O-])c1ccc(S(=O)(=O)NCCN2CCOCC2)cc1`, the “hERG current change (%, negative = inhibition) at 1uM” value was 12.6%.

As for `Br.Nc1nc(-c2ccc(Br)cc2)cs1`, the “hERG current change (%, negative = inhibition) at 1uM” value is recorded as -2.25%.

Take `Cc1cccc(NC(=O)Cn2c(=O)n(Cc3ccco3)c(=N)c3c4c(sc32)COC(C)(C)C4)c1`: the “hERG current change (%, negative = inhibition) at 1uM” value was 3%.

As to `CCN(CC)C(=O)C(=O)c1ccn(-c2c(C)csc2C(=O)OC)c1`, the “hERG current change (%, negative = inhibition) at 1uM” value was 7.53%.

`O=C(NC1CCCN(Cc2ccc(Cl)cc2)C1)c1c(F)ccc(F)c1F` (stereo not drawn): the “hERG current change (%, negative = inhibition) at 1uM” value is -55.4%.

Regarding `CCOc1ccccc1NC(=O)N1CCC(C(=O)c2ccc(F)cc2)CC1`, the “hERG current change (%, negative = inhibition) at 1uM” value stood at 9.5%.

As to `COc1cc2c(cc1OC)C(=O)Cc1ccc3c(c1CN(C)CC2)OCO3`, the “hERG current change (%, negative = inhibition) at 1uM” value amounted to -39.4%.

On to `COC(=O)c1ccc(-c2nc(CN3CCCN(C(=O)c4ccco4)CC3)c(C)o2)cc1`, for which the “hERG current change (%, negative = inhibition) at 1uM” value is -15%.

Turning to `O=C(NCCc1ccccc1)C1CC(=O)N(c2ccc3c(c2)OCCO3)C1` (stereo not drawn), the “hERG current change (%, negative = inhibition) at 1uM” value was found to be 7.34%.

With `COc1ccc(CN2CCOCCOCCOCC2)cc1`, the “hERG current change (%, negative = inhibition) at 1uM” value was -21.8%.

On to `CCC(C)N(C)C(=O)c1cc2ccccc2c(-c2ccccc2Cl)n1` (stereo not drawn), for which the “hERG current change (%, negative = inhibition) at 1uM” value was found to be -5.29%.

As to `COc1ccc(C(=O)NC2CC3CCCC(C2)N3CC(C)C)cc1OC` (stereo not drawn), the “hERG current change (%, negative = inhibition) at 1uM” value turned out to be 8.35%.

For `CCCCCCn1c(=O)[nH]c2c(c1=O)CCC2`, the “hERG current change (%, negative = inhibition) at 1uM” value came to 11.6%.

With `C=CCn1c(SCC(=O)NNC(=O)Nc2cccc(Cl)c2)nnc1-c1ccccc1`, the “hERG current change (%, negative = inhibition) at 1uM” value stood at 6.04%.

As for `O=C(C[n+]1cccc(C(=O)Nc2ccccc2)c1)c1ccc([N+](=O)[O-])cc1.[Br-]`, the “hERG current change (%, negative = inhibition) at 1uM” value is -61%.

Turning to `CCOC(=O)C1(CCCc2ccccc2)CCN(C(=O)CSC)CC1`, the “hERG current change (%, negative = inhibition) at 1uM” value was 3.88%.

`CN(CC1CCCN(CCc2cccc(C(F)(F)F)c2)C1)C(=O)c1ccc2nc[nH]c2c1` (stereo not drawn): the “hERG current change (%, negative = inhibition) at 1uM” value was determined as 5.78%.

For `CCc1ccc(CN(C)C(=O)C2CCC(=O)N(CC3CCCCC3)C2)cc1` (stereo not drawn), the “hERG current change (%, negative = inhibition) at 1uM” value is reported as -12.3%.

In the case of `O=C(c1ccco1)N1CCN(c2ccnc3cc(Cl)ccc23)CC1`, the “hERG current change (%, negative = inhibition) at 1uM” value is -63.6%.

Turning to `Cc1ccc(OCC(O)CN2CCc3ccccc3C2)c(C)c1.Cl` (stereo not drawn), the “hERG current change (%, negative = inhibition) at 1uM” value is -42.6%.

As for `CC(C)(C)OC(=O)N[C@H](C(=O)OC(C)(C)C)c1ccc(C(F)(F)F)cc1`, the “hERG current change (%, negative = inhibition) at 1uM” value worked out at 12.8%.

In the case of `CCOc1ccc(CC(=O)NNC(=S)NC2CCCCC2)cc1OCC`, the “hERG current change (%, negative = inhibition) at 1uM” value came to 7.2%.

For the compound `COc1cccc(-c2nc(CS(=O)(=O)CC(=O)NCCCN3CC(C)CC(C)C3)c(C)o2)c1` (stereo not drawn), the “hERG current change (%, negative = inhibition) at 1uM” value is given as -5.41%.

Turning to `O=C(CSc1nn(-c2ccc(F)cc2)c(=S)s1)N1CCN(C(=O)c2ccco2)CC1`, the “hERG current change (%, negative = inhibition) at 1uM” value is -64.6%.

Turning to `COC(=O)C1CC(Cl)CN1c1ncc(C(F)(F)F)cc1Cl` (stereo not drawn), the “hERG current change (%, negative = inhibition) at 1uM” value amounted to 15.5%.

Consider `Cc1c(O)ccc2c(CN3CCN(C/C=C/c4ccccc4)CC3)cc(=O)oc12`, for which the “hERG current change (%, negative = inhibition) at 1uM” value was -36.2%.

In the case of `Cc1ccc(NC(=O)c2noc(C(C)C)c2[N+](=O)[O-])cc1`, the “hERG current change (%, negative = inhibition) at 1uM” value stood at 4.81%.

For the compound `Cc1ccccc1CCN1CCCC(CN(C)C(=O)C(=O)c2ccco2)C1` (stereo not drawn), the “hERG current change (%, negative = inhibition) at 1uM” value was found to be -17.7%.

Turning to `COCCN(Cc1cc2cc(C)ccc2n2nnnc12)C(=S)Nc1ccccc1C`, the “hERG current change (%, negative = inhibition) at 1uM” value was 17%.

For the compound `COc1cccc(C(c2sc3nc(C)nn3c2O)N2CCN(c3ccccc3F)CC2)c1` (stereo not drawn), the “hERG current change (%, negative = inhibition) at 1uM” value is given as 10%.

On to `Cc1ccc(C(=O)N/C(=C/c2ccc(-c3cccc([N+](=O)[O-])c3)o2)C(=O)NC(C)C)cc1`, for which the “hERG current change (%, negative = inhibition) at 1uM” value is given as 10.1%.

As to `O=[N+]([O-])c1ccc(N2CCOCC2)c2cccnc12`, the “hERG current change (%, negative = inhibition) at 1uM” value was found to be -7.04%.

With `Br.CCCCn1c(=N)n(CCOc2ccc(C)cc2)c2ccccc21`, the “hERG current change (%, negative = inhibition) at 1uM” value is reported as -59.6%.

`CCOC(=O)c1cc2[nH]c3ccccc3c2[n+](-c2ccc([N+](=O)[O-])cc2)c1N.O=C([O-])C(F)(F)F`: the “hERG current change (%, negative = inhibition) at 1uM” value worked out at -13.8%.

(Values after publication PMC4336329 (PLoS ONE, 2015).)
